The source made the active and inactive calls.

Assay [1] has as its system Human papillomavirus type 1a protein E7 (residues 44-93). Nature of the assay: HPV1a E7 fragment binders on microarrays, primary screen, biochemical, small-molecule microarray, residues 44-93, 635 nm fluorescence (AID 1108).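 Also: E7 fragment applied at 1 µg/mL in TBST for 1 h at 4 C; score combines spot fluorescence with its signal to noise ratio.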 Particulars: small-molecule microarray binding, fluorescence 635 nm; higher = more signal.
Assay [2] can be described thus: modulators of HCV replicon luciferase signal, primary screen, HCV replication inhibitor project, Huh7 cells, luciferase reporter (AID 1109).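 Also: huh7 hepatoma cells harbouring a luciferase neomycin HCV replicon reporter; luciferase luminescence as measure of HCV replicon replication; test concentration not given here.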 As to conditions: 48 h, higher = more signal. On the technique in general: Replicon systems follow genome replication, usually without infectious particles.
Assay [3] concerns the target Left-right determination factor 2 (Homo sapiens) (UniProt O00292). Nature of the assay: LEFTY2 binders on small-molecule microarrays, primary screen, biochemical, small-molecule microarray, 635 nm fluorescence scan (AID 1110). As to conditions: LEFTY2 binding, higher = more signal.
Assay [4] concerns the target Calmodulin-1 (Homo sapiens) (UniProt P0DP23). As to the kind of experiment: CALM1 binders on microarrays, EGTA buffer, profiling panel, biochemical, small-molecule microarray, Cy5-labelled CALM1 (AID 1111).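 Also: labelled calmodulin applied in Tris saline Tween buffer holding calcium plus EGTA and DTT.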 Particulars: Cy5-CALM1 binding fluorescence, higher = more signal.
Assay [5] shares this target. As to the kind of experiment: calcium-bound CALM1 binders on microarrays, profiling panel, artefact control for SMM control-protein annotation, biochemical, small-molecule microarray, Cy5-labelled CALM1, plus calcium (AID 1112).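 Also: score merges spot fluorescence with signal to noise from triplicate slides.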 As to conditions: Cy5-CALM1 binding fluorescence, higher = more signal.
A short description of assay [6]: small-molecule microarray binders of probe aWnt5a, primary screen, biochemical, biotinylated probe, 635/667 nm fluorescence (AID 1113).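 Also: score merges 667 nm fluorescence intensity with signal-to-noise per printed feature.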 As to conditions: higher = more signal.
Assay [7] is described as follows: small-molecule microarray binders of probe aShh, primary screen, biochemical, biotinylated probe, 635/667 nm fluorescence (AID 1114).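 Also: probe is biotin-labelled aShh protein from a stem cell growth factor screen; measures binding of labelled protein to compounds printed on the slide; score merges feature fluorescence at 667 nm with signal-to-noise.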 Particulars: higher = more signal.
Assay [8] is described as follows: small-molecule microarray binders of probe aNog, primary screen, biochemical, biotinylated probe, 635/667 nm fluorescence (AID 1115).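 Also: probe is biotinylated aNog protein used at 0.15 µg/mL for 1 h at 4 C; z-score combines 667 nm fluorescence of each spot with its signal to noise.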 Particulars: higher = more signal.
The target of assay [9] is Torsin-1A-interacting protein 1 (Homo sapiens) (UniProt Q5JTV8). Nature of the assay: LAP1 binders from COS7 cell lysate, primary screen, small-molecule microarray, 635/667 nm fluorescence (AID 1116). As to conditions: COS7-hLAP1 lysate binding, 635 nm fluorescence, higher = more signal.
The target in assay [10] is Alpha-bungarotoxin (Bungarus multicinctus) (UniProt P60615). As to the kind of experiment: alpha-bungarotoxin binders on microarray, profiling panel, artefact control for SMM control protein annotation, biochemical, small-molecule microarray, Alexa647 label, 635/667 nm fluorescence (AID 1117). As to conditions: alpha-BTX-A647 binding fluorescence, higher = more signal.
Assay [11] addresses Albumin (Bos taurus) (UniProt P02769). As to the kind of experiment: bovine serum albumin binders on microarray, profiling panel, artefact control for SMM control protein annotation, biochemical, small-molecule microarray, Alexa647 label, 635/667 nm fluorescence (AID 1118).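 Also: score merges 667 nm emission intensity and signal-to-noise per printed compound spot.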 As to conditions: BSA-A647 binding, fluorescence 635 nm, higher = more signal.
Assay [12] is described as follows: small-molecule microarray binders of probe aXIP, primary screen, biochemical, NeuroSMM set, 635/667 nm fluorescence (AID 1119).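 Also: probe is the protein aXip251-270 applied at 1 µg/mL to compound-printed slides; binding of probe to printed compounds measured as 667 nm fluorescence plus signal to noise.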 Particulars: higher = more signal, called active from +8 up or from −8 down.
Assay [13] is described as follows: small-molecule binders of probe aNOTCH3, primary screen, biochemical, small-molecule microarray, 635/667 nm fluorescence (AID 1120).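 Also: probe is a biotin-tagged antibody raised against NOTCH3 rather than NOTCH3 protein; score merges spot fluorescence near 667 nm with spot signal to noise.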 Particulars: higher = more signal.
Assay [14] in a line: small-molecule binders of probe aNOTCH2, primary screen, biochemical, small-molecule microarray, 635/667 nm fluorescence (AID 1121).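 Also: score merges feature fluorescence read at 667 nm with its signal to noise.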 As to conditions: higher = more signal.
The target in assay [15] is Carbonic anhydrase 2 (Homo sapiens) (UniProt P00918). As to the kind of experiment: CAII small-molecule binders, profiling panel, biochemical, small-molecule microarray, Alexa647-labelled CAII (AID 1122). Particulars: CAII-A647 binding fluorescence, higher = more signal.
A short description of assay [16]: COS7 lysate on small-molecule microarray, probe aHis, 635 nm (AID 1123).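 Also: z-score combines 667nm fluorescence intensity with signal-to-noise per printed compound spot.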 Particulars: COS7 cell lysate, fluorescence, higher = more signal.
Assay [17] in a line: compound binding in COS7 lysate, probe aLAP1, primary screen, cell lysate, small-molecule microarray (AID 1124).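 Also: lysate comes from COS7 cells expressing LAP1 and is applied at 0.3 µg/mL; score merges spot fluorescence near 667 nm with signal-to-noise over triplicate slides.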 Particulars: probe aLAP1, fluorescence, higher = more signal.
Assay [18] has as its system Sam68 (KHDRBS1). Nature of the assay: Sam68 small-molecule binders, primary screen, biochemical, small-molecule microarray, 635 nm fluorescence (AID 1125).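 Also: score merges 667 nm channel intensity with signal to noise over triplicate slides.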 Particulars: small-molecule microarray binding, higher = more signal.
Assay [19] has as its system Chordin-like protein 2 (CHRDL2). As to the kind of experiment: CHRDL2 small-molecule binders, primary screen, biochemical, small-molecule microarray, 635 nm fluorescence (AID 1126).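 Also: printed compound slides probed with Chrdl2 protein at 4 µg/mL for 1 h at 4 C; score merges 667 nm emission intensity with signal to noise over three replicate slides.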 As to conditions: small-molecule microarray binding, fluorescence 635 nm; higher = more signal.
In assay [20] the target is Concanavalin-A (Canavalia ensiformis) (UniProt P02866). Nature of the assay: ConA small-molecule binders, primary screen, artefact control for SMM control protein annotation, biochemical, small-molecule microarray, Alexa647 label, 635 nm (AID 1127).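 Also: z combines 667 nm emission intensity with signal-to-noise across three replicate slides.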 As to conditions: ConA-A647 binding fluorescence, higher = more signal.
Chain of Concanavalin-A (Canavalia ensiformis) (P02866 whole entry, looked up): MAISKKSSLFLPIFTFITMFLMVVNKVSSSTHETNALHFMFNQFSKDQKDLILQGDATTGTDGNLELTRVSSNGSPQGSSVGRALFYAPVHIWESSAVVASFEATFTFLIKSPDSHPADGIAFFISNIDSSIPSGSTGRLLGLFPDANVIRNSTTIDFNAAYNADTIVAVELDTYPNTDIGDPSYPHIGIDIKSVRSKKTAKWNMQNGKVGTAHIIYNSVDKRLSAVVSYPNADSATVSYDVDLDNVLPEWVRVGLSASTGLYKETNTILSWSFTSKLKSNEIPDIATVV

Chain of Torsin-1A-interacting protein 1 (Homo sapiens) (Q5JTV8 whole entry, looked up): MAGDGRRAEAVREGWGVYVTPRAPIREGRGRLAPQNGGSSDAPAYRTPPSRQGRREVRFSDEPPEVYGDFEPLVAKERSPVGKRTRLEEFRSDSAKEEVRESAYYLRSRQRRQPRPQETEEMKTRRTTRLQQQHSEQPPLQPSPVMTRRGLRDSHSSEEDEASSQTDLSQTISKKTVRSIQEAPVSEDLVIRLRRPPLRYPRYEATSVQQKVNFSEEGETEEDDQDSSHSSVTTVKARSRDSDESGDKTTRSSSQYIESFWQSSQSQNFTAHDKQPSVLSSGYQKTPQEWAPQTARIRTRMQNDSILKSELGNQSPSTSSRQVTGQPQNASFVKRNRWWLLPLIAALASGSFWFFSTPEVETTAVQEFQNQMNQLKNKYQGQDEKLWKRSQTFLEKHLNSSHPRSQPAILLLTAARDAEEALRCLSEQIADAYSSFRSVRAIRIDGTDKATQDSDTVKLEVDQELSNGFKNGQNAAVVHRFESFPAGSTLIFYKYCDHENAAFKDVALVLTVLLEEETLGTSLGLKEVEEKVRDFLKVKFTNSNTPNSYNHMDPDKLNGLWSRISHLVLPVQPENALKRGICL
Chain of Left-right determination factor 2 (Homo sapiens) (O00292 whole entry, looked up): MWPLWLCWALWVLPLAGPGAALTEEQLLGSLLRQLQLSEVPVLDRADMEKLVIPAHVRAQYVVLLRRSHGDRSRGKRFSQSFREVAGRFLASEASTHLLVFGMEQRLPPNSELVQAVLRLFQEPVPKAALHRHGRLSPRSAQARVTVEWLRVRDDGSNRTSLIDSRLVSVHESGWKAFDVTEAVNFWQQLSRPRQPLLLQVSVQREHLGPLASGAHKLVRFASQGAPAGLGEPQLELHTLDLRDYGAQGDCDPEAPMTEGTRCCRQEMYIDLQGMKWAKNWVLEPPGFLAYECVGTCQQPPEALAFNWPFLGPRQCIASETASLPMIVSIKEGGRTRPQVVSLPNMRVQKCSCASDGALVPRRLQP
Chain of Albumin (Bos taurus) (P02769 whole entry, looked up): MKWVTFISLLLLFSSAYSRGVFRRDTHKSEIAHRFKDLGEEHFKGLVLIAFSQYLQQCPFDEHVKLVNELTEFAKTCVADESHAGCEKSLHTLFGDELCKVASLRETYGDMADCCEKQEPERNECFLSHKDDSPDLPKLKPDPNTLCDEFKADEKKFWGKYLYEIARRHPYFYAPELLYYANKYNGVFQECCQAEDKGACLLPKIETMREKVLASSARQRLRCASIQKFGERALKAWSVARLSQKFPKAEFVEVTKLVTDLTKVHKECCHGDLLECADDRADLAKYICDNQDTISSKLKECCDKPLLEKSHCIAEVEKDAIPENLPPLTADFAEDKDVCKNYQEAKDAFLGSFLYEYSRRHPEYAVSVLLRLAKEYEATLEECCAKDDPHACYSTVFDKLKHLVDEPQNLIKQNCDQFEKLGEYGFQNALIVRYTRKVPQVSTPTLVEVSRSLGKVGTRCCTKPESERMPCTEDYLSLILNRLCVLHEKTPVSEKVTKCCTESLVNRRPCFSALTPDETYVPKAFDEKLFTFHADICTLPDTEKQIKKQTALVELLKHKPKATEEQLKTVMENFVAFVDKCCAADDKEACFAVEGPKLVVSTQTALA
Chain of Alpha-bungarotoxin (Bungarus multicinctus) (P60615 whole entry, looked up): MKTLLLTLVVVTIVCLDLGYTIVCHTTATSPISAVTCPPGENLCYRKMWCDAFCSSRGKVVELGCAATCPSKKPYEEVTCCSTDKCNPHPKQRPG

Regarding `Cc1ccc(S[C@]2(C(=O)NCC(C)C)CC(=O)N(C3CCCCC3)[C@@H]2c2ccc(CO)cc2I)cc1`, the composite z-score was 1.35 in [1]; 0.261 in [3]; 1.73 in assay [4]; 0.549 in assay [5]; 0.02 in [6]; -0.188 in assay [7]. The composite z-score in assay [8] was -0.471; in assay [9], 0.703; in [10], 0.0462; in assay [11], 0.812; in assay [13], -0.246; in [14], -0.0862. In addition, the composite z-score in assay [15] was 0.637; in [16], 1.51; in [17], 0.738; in assay [18] it was 1.28; in assay [19], -0.0402; in [20], 0.88. Also, the z-score in assay [2] is -2.6. Also, in assay [12], the composite Z-score is 0.209 (inactive).
Regarding `C#CCNS(=O)(=O)N(C)C`, the composite z-score in [1] is 0.638; in assay [3], 0.713; in assay [4] it was -0.157; in [5] it was -0.687; in assay [6], -0.096; in assay [7], 0.0463. The composite z-score in [8] was -0.168; in assay [9], 0.0976; in [10], 0.601; in assay [11], 0.225; in assay [13], -0.124; in assay [14], -0.14. The composite z-score is -0.107 in assay [15]; 0.214 in assay [16]; -0.113 in assay [17]; 0.815 in [18]; 0.497 in [19]; 0.0968 in [20]. Besides, the z-score in [2] was found to be 0.119. For the same molecule, the composite Z-score in assay [12] was 0.0498 (inactive).
As for `CC(C)NC(=O)[C@@H]1c2ccccc2C(=O)N(Cc2cc(C(F)(F)F)cc(C(F)(F)F)c2)[C@H]1c1ccc(CO)cc1`, the composite z-score was 0.376 in assay [1]; 0.147 in [3]; 0.876 in [4]; 0.221 in [5]; -0.176 in [6]; -0.0793 in assay [7]. In addition, the composite z-score in [8] was 0.735; in assay [9], 0.724; in assay [10], 0.594; in assay [11] it was 0.52; in assay [13] it was -0.0931; in [14], -0.0052. Further, the composite z-score in assay [15] worked out at 0.298; in assay [16] it was 2.38; in assay [17], 0.706; in assay [18] it was 1.3; in assay [19], 0.0933; in assay [20], 1.09. Further, in assay [2], the z-score is -0.153. The composite Z-score in assay [12] was 1.21 (inactive).
`COc1ccc(CCNC(=O)[C@@H]2c3ccccc3C(=O)N(Cc3ccccc3C(F)(F)F)[C@H]2c2ccc(CO)cc2)cc1`: the composite z-score in assay [1] was 1.47; in assay [3] it was -1.27; in assay [4], -0.22; in assay [5] it was -0.181; in [6], -0.0735; in [7] it was -0.154. Moreover, the composite z-score is -0.559 in assay [8]; 0.381 in assay [9]; -0.278 in assay [10]; -0.187 in [11]; -0.246 in [13]; -0.0664 in assay [14]. For the same molecule, the composite z-score is 0.466 in [15]; 1.29 in assay [16]; 0.57 in assay [17]; 0.501 in [18]; -1.34 in assay [19]; -0.272 in assay [20]. This molecule also displayed a z-score in assay [2] of -1.2. For the same molecule, in assay [12], the composite Z-score is 1.36 (inactive).
As for `COc1cc2c(cc1OC)CN(C(=O)[C@@H]1[C@H]3C(=O)O[C@H](c4ccccc4)[C@H](c4ccccc4)N3[C@H](c3ccc(O)cc3)[C@@]13C(=O)Nc1ccc(C#CCNC(N)=O)cc13)CC2`, the composite z-score in [1] is 0.762; in [3], 0.382; in assay [4], 0.186; in assay [5], -0.0936; in assay [6], -0.0367; in [7] it was 0.0062. In addition, the composite z-score was -0.115 in assay [8]; 0.0623 in assay [9]; 0.469 in assay [10]; 0.0738 in assay [11]; 0.114 in [13]; -0.182 in assay [14]. Further, the composite z-score in assay [15] was -0.0348; in [16], 0.276; in [17], 1.06; in assay [18], 0.425; in assay [19] it was 0.498; in [20], 0.826. The molecule further displayed a z-score in [2] of -0.126. The composite Z-score in assay [12] is 0.507 (inactive).
For the molecule `NC(=O)NCC#Cc1ccc2c(c1)[C@]1(C(=O)N2)[C@H](c2ccc(OCCO)cc2)N2[C@H](c3ccccc3)[C@H](c3ccccc3)OC(=O)[C@H]2[C@@H]1C(=O)N1CCCCCCC1`, the composite z-score in assay [1] amounted to 1.46; in assay [3] it was 1.73; in [4], 2.77; in assay [5], 1.2; in assay [6] it was 1.38; in [7], 0.565. For the same molecule, the composite z-score was found to be 3.11 in assay [8]; 4.35 in assay [9]; 1.77 in assay [10]; 0.435 in assay [11]; 2.08 in [13]; 1.13 in assay [14]. Besides, the composite z-score was 0.894 in assay [15]; 2.81 in [16]; 0.669 in assay [17]; 1.23 in [18]; 1.13 in [19]; 1.14 in assay [20]. The z-score in assay [2] was -1.02. In addition, the composite Z-score in [12] was 5.46 (inactive).
